Compound activity deposited in PubChem BioAssay by National Center for Advancing Translational Sciences (NCATS).
Shown are actives, neighbours in structure and some others; about 19% of the full set was active somewhere.
Pf growth 96h: P. falciparum growth inhibition at 96 hour, primary screen for plastid delayed-death inhibitors | P. falciparum luciferase reporter growth, 96 h | Potency, µM (highest dose often 28.7 µM), usual class: inhibitors | hit rate 6.9% among 320,000
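P. falciparum expressing integrated firefly luciferase grown in erythrocytes (2% hematocrit, 0.05% parasitemia final) with compounds for 96 hours at 37 C, 5% CO2. Growth inhibition read as loss of luminescence after adding luciferase detection reagent.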
Lassa entry inh: inhibitors of Lassa virus binding or cell entry | Lassa virus pseudotype entry inhibition, cell reporter | Potency, µM (doses to about 37.9 µM), usual class: inhibitors | hit rate 1.2% among 300,000 | AID 540256; calls by dose curve; tested in HEK293 cells; also: nearly all actives have a fitted effect of over 50% in size
Shiga inhibitor: blocks Shiga toxin action in Vero cells. inhibition, % at 38.7 µM. hit rate 9.2% among 290,000. Vero cells, Shiga toxin protein synthesis inhibition reporter; in the data active = inhibition mostly above about 28%, no sharp cut-off; inactive = mostly below about 43%
Pf growth 48h: inhibits P. falciparum growth in the first generation, 48 h. P. falciparum luciferase growth in erythrocytes, 48 h. Potency, µM (doses to about 28.7 µM), hits mostly inhibitors. hit rate 5.9% among 310,000
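In quantitative HTS format, infected erythrocytes bearing luciferase-reporter parasites were treated for a single generation at 37 C. Luminescence after adding detection reagent served as the growth measure.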
MARV entry inh: inhibitors of Marburg virus binding or cell entry; Potency, µM (doses to about 37.8 µM), actives largely listed as inhibitors; Marburg virus pseudotyped entry inhibition, cell reporter; AID 540276; hit rate 1.8% among 300,000; calls by dose curve; tested in HEK293 cells
Cycloheximide cs: counter-screen hit for Shiga toxin inhibitors, cycloheximide; max response, %; cell reporter, cycloheximide protein synthesis inhibition counterscreen; hit rate 12% among 300,000; in the data active = max response mostly above about 13%, no sharp cut-off; inactive = mostly below about 14%; also: read at 38.3 µM for the half of the compounds with a filed dose
Hits are given with their value; . = inactive; ? = inconclusive; / = not tested or not shown; ! = not active in a repeat; [ ] = remark or other dose. Unless noted, calls follow the shape of the dose curve; as a rule, active = well fitted inhibition curve with a large enough effect; inconclusive = small, poorly fitted or top-dose-only effect, or another doubt; inactive = no such curve, though single readings can be large or run the other way.

SMILES	Pf growth 96h	Lassa entry inh	Shiga inhibitor	Pf growth 48h	MARV entry inh	Cycloheximide cs
COc1ccc2c(c1)OC(c1ccccc1)(C(F)(F)F)NC2=O (stereo not given)	?	.	.	2.94µM	.	.
O=c1[nH]c(SCCOc2ccccc2)nc2ccccc12	/	.	.	?	.	.
Cc1ccccc1-n1c(SCC(=O)NC(N)=O)nc2sc(-c3ccccc3)cc2c1=O	?	.	.	?	?	18
O=C1Nc2ccc(Br)cc2C(c2ccccc2)=NC1O (stereo not given)	.	/	.	.	/	.
CSc1nc(-c2ccco2)nn1C(=O)c1ccc(Cl)cc1	.	/	.	/	/	.
CC1CCC(NC(=O)c2cc(Cl)nc3ccccc23)CC1 (stereo not given)	.	/	/	.	/	/
Cc1ccc(NC(=O)c2ccc(OCc3c(C)noc3C)cc2)cc1C	/	?	/	/	10µM	/
Nc1nc(-c2ccccc2)c(-c2ccccc2)n1N	.	/	.	.	/	.
COc1cc(C(=O)Nc2sc3c(c2C(=O)NCc2ccco2)CCCC3)cc(OC)c1OC	1.7µM	.	.	/	.	.
CCC1CSC(=Nc2ccc(C)cc2)N1C(=O)CN1C(=O)NC2(CCCC2)C1=O (stereo not given)	.	10µM	74	.	?	34
COc1ccc(Cl)cc1-c1nc(SCC(=O)NC2CCS(=O)(=O)C2)n[nH]1 (stereo not given)	.	/	/	.	/	/
CCN1CCN(S(=O)(=O)c2ccc(Cl)c(C(=O)Nc3ccccc3N3CCCCC3)c2)CC1	?	?	/	?	11.2µM	/
O=C1CCC([N+](=O)[O-])C(c2cccc3ccccc23)N1 (stereo not given)	.	.	.	.	.	.
CCc1ccc(OCC(O)CN2CCN(c3ccccc3)CC2)cc1 (stereo not given)	/	.	.	/	?	.
COCCNC(=S)N/N=C(\C)c1ccc(Cl)c(Cl)c1Cl	?	?	.	.	?	.
O=C(Cn1cc(C(F)(F)F)ccc1=O)Nc1ccccc1	.	.	44	.	.	12
Cc1cccn2c(=O)c3cc(C(=O)NC4CCCC4)sc3nc12	?	/	.	?	/	18.6
COc1ccc(O)c(C(=O)C2c3ccccc3C(=O)N2c2ccc(C)cc2)c1 (stereo not given)	1.47µM	.	80.5	?	.	44.0
CC(C)Cn1cc(C(=O)NCC2CCCO2)c2c3ccccc3n(C)c2c1=O (stereo not given)	.	.	.	13µM	.	.
COc1cc([N+](=O)[O-])ccc1NC(=O)CCCOc1ccccc1	.	.	.	.	.	.
COc1ccc(NC(=O)N2CCC(c3nc(-c4cccs4)no3)CC2)cc1	0.522µM	.	.	.	.	19.1
COc1ccc2oc(C(=O)Nc3ccc(C)cn3)c(C)c2c1	.	.	/	.	?	/
CCCCCCCNC(=O)C1(CC2CC(c3ccc(Cl)cc3)=NO2)CCN(C(=O)C2CCCC2)CC1 (stereo not given)	9.3µM	/	.	.	/	.
COc1ccccc1CNC(=S)Nc1ccc2nc(N3CCN(C)CC3)cc(C)c2c1	.	.	.	6.6µM	?	.
Cc1ccc(C(=O)N/C(=C\c2cccs2)C(=O)NCCc2c[nH]c3ccccc23)cc1C	?	.	.	?	.	.
SMILES	Pf growth 96h	Lassa entry inh	Shiga inhibitor	Pf growth 48h	MARV entry inh	Cycloheximide cs
N#CC1=C(N)SC(N)=C(C#N)C1c1ccc([N+](=O)[O-])cc1	?	.	.	?	?	.
Cc1ccc(OCC(=O)Nc2ccccc2N2CCOCC2)c(C)c1	.	.	.	?	.	.
Cc1oc(=O)c(NC(=O)c2cccc(Cl)c2)cc1C(=O)c1ccccc1	.	.	68.3	?	?	30.6
COc1cc(/C=C2\SC(=S)N(N3CCOCC3)C2=O)cc(OC)c1OC	.	.	.	.	.	.
Clc1ccc2[nH]c3c(NCCCN4CCOCC4)ncnc3c2c1	.	?	.	0.415µM	?	.
CCOC(=O)Nc1ccc2c(c1)N(C(=O)CN(C)C)c1ccccc1CC2	10µM	/	.	.	/	.
COCc1cc(C)nc(SCc2ccc(Cl)cc2)c1C#N	.	.	.	?	.	.
CC(=O)c1cccc(NC(=O)N2CCC(CN3CCCCC3)CC2)c1	/	.	/	/	/	/
CCc1ccc(C(=O)N/N=C(\C)c2cccnc2)s1	.	.	.	.	?	.
COc1ccc(NC(=O)c2cc3ccccc3o/c2=N\NS(=O)(=O)c2ccc(C)cc2)cc1	?	/	100	.	/	48
CC(C)c1ccc(OCc2ccc(C(=O)O)o2)cc1	.	3.5µM	64	1µM	3.7µM	35
COc1cccc(NC(=S)Nc2ccc(O)cc2)c1	.	/	79.1	.	/	32.1
CCO[C@@H]1OC(C(=O)N2CCN(C)CC2)=C[C@H](C(C)(C)C)[C@H]1CCCO	.	/	.	.	/	.
CCCSc1nc2sc3c(c2c(=O)n1-c1ccc(C)cc1)CCCC3	/	.	/	/	/	/
Cc1nc(/N=C(\N)NC(=O)c2ccccc2)nc2ccccc12	.	.	52	.	?	50
O=C(CSc1ccccc1)N1CCN(c2ccccc2)CC1	?	?	85.2	.	.	.
O=C1C2C(c3cccc(/C=C/c4ccccc4)c3)CC=CC2C(c2ccc(C(F)(F)F)cc2)N1Cc1ccccc1 (stereo not given)	9.28µM	/	53.8!	11.7µM	/	.
COc1ccc(-n2cc(-c3ccccc3)c3c(=O)[nH]cnc32)cc1	10µM	21µM	.	.	?	.
Cc1cc(=O)[nH]c(SCC(=O)NC(c2ccccc2)c2ccccc2)n1	?	/	.	.	.	.
Cc1ccc(C(=O)c2oc3ccccc3c2NC(=O)c2cc(-c3ccccc3O)n[nH]2)cc1	0.59µM	.	.	1.5µM	.	.
COc1ccccc1NNC(=O)C(O)(c1ccccc1)c1ccccc1	.	.	.	.	?	.
Cc1ccc(/C=N/NC(=O)c2cc(C)oc2C)cc1	.	?	60	.	10µM	53
CC(=O)c1cc2c(C)c(C(=O)c3ccccc3)oc2cc1O	.	?	79	.	?	45
Cc1ccc(Cl)cc1N1CCN(C(=O)c2cc(S(=O)(=O)N3CCCC3)cn2C)CC1	/	.	/	/	/	/
O=C(Nc1nnc(C2CC2)s1)C1COc2ccccc2O1 (stereo not given)	.	?	.	.	?	34
SMILES	Pf growth 96h	Lassa entry inh	Shiga inhibitor	Pf growth 48h	MARV entry inh	Cycloheximide cs
COc1ccccc1-c1nnc(SC)n1C	.	/	.	.	/	.
CCOCCCNC(=O)c1cn(CC)c2ccc(S(=O)(=O)N(C)C3CCCCC3)cc2c1=O	?	/	.	9.3µM	/	.
O=C(NCCCN1CCOCC1)c1ccc2c(c1)N(Cc1ccccc1)C(=O)c1ccccc1S2=O (stereo not given)	.	/	.	?	/	.
CC(C)[C@H](NS(=O)(=O)c1ccc2c(c1)OCCO2)C(=O)OCC(=O)Nc1ccccc1	.	?	.	.	.	14
Cc1ccc(C(=O)COC(=O)CN2C(=O)C3C4CCC(C4)C3C2=O)cc1C (stereo not given)	.	/	.	.	/	12
CN(C(=O)/C=C/c1ccc2c(c1)OCO2)c1ccccc1	?	.	92	.	.	42
CSCC[C@H](NC(=O)[C@@H]1CSC2c3ccccc3C(=O)N21)C(=O)N1CCC[C@H]1CO (stereo not given in full)	.	/	.	.	/	.
CC1(c2ccccc2Cl)NC(=O)N(CC(=O)N2CCc3ccccc32)C1=O (stereo not given)	/	.	/	/	.	/
C=CCOC(=O)/C(=C\C=C\c1ccccc1)NC(=O)c1ccccc1	?	.	.	.	.	17.9
